Source: PubChem BioAssay AID1159580 (chemical genetic matrix, 2015)
The campaign covered roughly 5,500 compounds. About 2,000 (36%) were called active. Another 18% or so got no clear call; they are omitted. Rule as the data show it: active = normalized growth mostly below about 0.91 (no sharp cut-off); inconclusive = no clear call, values can overlap the other calls; inactive = mostly above about 0.92. The list shows a part of the results.

Experiment: chemical genetic growth profiling, strain panel (AID 1159580);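 also: tested at 20 µM; growth read once vehicle control cultures reached saturation at 30 °C; 1 = growth at the plate median or of vehicle wells; lower values mean less growth of the strain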
Conditions: S. cerevisiae deletion strains, growth OD

Measured: normalized growth

OC[C@H]1NC[C@@H](O)[C@@H]1O
inactive: locus YAL040C, strain CLN3, active compounds read low 0.993 | locus YCL061C, strain MRC1 (second series), active compounds read low 1 | locus YDR363W, strain ESC2, active compounds read low 1.02 | locus YER002W, strain NOP16, active compounds read low 0.998 | locus YGR229C, strain SMI1, active compounds read low 1.02 | locus YNL153C, strain GIM3, active compounds read low 0.999 | locus YNL175C, strain NOP13, active compounds read low 0.991 | locus YNL197C, strain WHI3, active compounds read low 1 | locus YNL224C, strain SQS1, active compounds read low 0.992 | locus YOR083W, strain WHI5 (second series), active compounds read low 1.01 | locus YPL055C, strain LGE1, active compounds read low 0.996 | locus YPL241C, strain CIN2, active compounds read low 1.01
